GLA inh pH 4.5 – alpha-galactosidase A (human) inhibition, pH 4.5. P06280. purified enzyme, 4-MU-alpha-Gal fluorescence, pH 4.5. activity change, negative = inhibition, % at 105 µM. 230,000 tested, under 10 active. AID 1467
Target sequence (P06280 whole entry, looked up): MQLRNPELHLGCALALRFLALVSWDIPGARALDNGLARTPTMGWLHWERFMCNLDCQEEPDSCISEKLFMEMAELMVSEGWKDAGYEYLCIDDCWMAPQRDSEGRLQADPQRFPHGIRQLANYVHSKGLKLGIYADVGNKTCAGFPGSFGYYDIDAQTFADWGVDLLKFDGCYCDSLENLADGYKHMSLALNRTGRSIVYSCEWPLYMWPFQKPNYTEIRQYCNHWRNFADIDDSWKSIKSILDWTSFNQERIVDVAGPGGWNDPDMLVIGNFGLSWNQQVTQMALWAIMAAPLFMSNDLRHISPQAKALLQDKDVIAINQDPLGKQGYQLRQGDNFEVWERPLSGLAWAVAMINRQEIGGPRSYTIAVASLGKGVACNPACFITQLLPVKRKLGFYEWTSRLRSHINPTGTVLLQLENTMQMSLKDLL
N370S GC – inhibits or activates N370S mutant glucocerebrosidase; N370S GC spleen homogenate, 4MU-glucoside fluorescence; AID 2101; 330,000 tested, 0.092% active; P04062; Potency, µM (titrated, usually from 59.4 µM), most hits filed as inhibitors
GAA inh – inhibitors of human lysosomal alpha-glucosidase | P10253 | AID 1466 | purified human GAA, 4-MU-alpha-glucoside fluorescence | Potency, µM (top dose mostly 76.9 µM), most hits filed as inhibitors | 200,000 tested, 0.005% active
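Read-out is 4-methylumbelliferone fluorescence (Ex 365/Em 440 nm) after NaOH/glycine stop at pH 10. Enzyme 4 nM, substrate 400 uM, pH 5.0 citrate buffer, 20 min room temperature; AC50 from Hill-equation concentration-response.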
GLA spleen mod – inhibitors or activators of human alpha-galactosidase in spleen homogenate. human spleen homogenate, 4MU-alpha-Gal fluorescence, 40 min. Potency, µM (highest dose often 80 µM), actives largely listed as inhibitors. 240,000 tested, 0.008% active. AID 2107
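qHTS titration in buffer at pH 5.0. Alpha-galactosidase activity in spleen homogenate was measured via 4-methylumbelliferone release from 1 mM fluorogenic substrate after 40 min at 37C and a pH 10 stop. AC50 came from Hill fits of control-normalized data.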
GAA glycogen – inhibitors or activators of human alpha-glucosidase glycogen cleavage; P10253; recombinant GAA, glycogen substrate, Amplex Red glucose oxidase fluorescence; Potency, µM (doses to about 76.4 µM), hits mostly inhibitors; 300,000 tested, 0.38% active; AID 2100;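 note: the screen sought inhibitors and activators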
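Recombinant enzyme (4 nM final) with compounds titrated up to 77 uM and bovine liver glycogen (30 ug) in citrate pH 5.0, 0.01% Tween-20, 37 C 40 min. Released glucose detected by Amplex Red/glucose oxidase (Ex 573/Em 610); AC50 from Hill fits.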
aGlu spleen mod – inhibitors or activators of human alpha-glucosidase in spleen homogenate; human spleen homogenate, 4-MU-alpha-glucoside fluorescence; Potency, µM (top dose mostly 79.9 µM), actives largely listed as inhibitors; 240,000 tested, 0.006% active; AID 2112; P10253
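Human spleen homogenate (1 ug) incubated with compounds and 1 mM 4-methylumbelliferyl-alpha-D-glucopyranoside in pH 5.0 citrate/phosphate buffer, 37 C, 40 min. Stopped at pH 10; 4-MU fluorescence (Ex 365/Em 440 nm); AC50 by Hill fit.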
Numbers stand for hits; ! = repeats disagree; [ ] = remark or other dose. A selection: hits, their analogues and other compounds. The true share with any hit is near 0.41%. Calls come from the whole dose curve; as a rule, active = well fitted curve in the direction sought with a large enough effect; inconclusive = small, poorly fitted or top-dose-only effect, or another doubt; inactive = no such curve, though single readings can be large; an effect the other way counts as inactive or inconclusive.

How did C#CCOCCOCCOCCNc1nc(N2CCN(C(=O)CCCCCCCCCCNC(=O)[C@@H](CCC(=O)O)n3cc(CCCCCN)nn3)CC2)nc(N2CCN(C(=O)CCCCCCCCCCNC(=O)[C@H](CO)n3cc(CCCCCN)nn3)CC2)n1 do in these assays?
N370S GC: inactive

How did O=C(Cn1cc(S(=O)(=O)Cc2cccc(Cl)c2)c2ccccc21)NCCc1ccccc1 do in these assays?
GAA glycogen: inactive

What do the screens show for `Cc1c(CNCc2ccc(Cl)cc2)c(C(=O)O)c(C)n1Cc1ccc(F)cc1`?
GAA glycogen: inactive

How did O=C(Nc1cccc(F)c1)c1ccc2snnc2c1 do in these assays?
GAA glycogen: inactive

What do the screens show for `CCCn1c(SCC(O)c2ccccc2)nc2ccccc21` (stereo not drawn)?
GAA glycogen: inactive

How did Cc1cc(=O)oc2c(N)c(O)ccc12 do in these assays?
GLA inh pH 4.5: inactive; N370S GC: inactive; GAA inh: inactive; GLA spleen mod: inactive; GAA glycogen: 10µM; aGlu spleen mod: inactive

How did Cc1cccc(OCCCCn2c(C3CC(=O)N(c4ccc(C)cc4C)C3)nc3ccccc32)c1 (stereo not drawn) do in these assays?
GAA glycogen: inactive

What do the screens show for `COc1cccc(-n2cn[nH]c2=S)c1`?
GLA inh pH 4.5: inactive[21.1 µM]; N370S GC: inactive; GAA inh: inactive; GLA spleen mod: inactive; GAA glycogen: inactive; aGlu spleen mod: inactive

How did O=C(CSc1nc2ccccc2n1CCc1ccccc1)c1ccc(O)c(O)c1 do in these assays?
GLA inh pH 4.5: inactive; N370S GC: inactive; GAA inh: inactive; GLA spleen mod: inactive; GAA glycogen: 3.98µM; aGlu spleen mod: inactive

What do the screens show for `COc1cccc(CNc2ncc(Br)cc2Br)c1O`?
GLA inh pH 4.5: inactive; N370S GC: inactive; GAA inh: inactive; GLA spleen mod: inactive; GAA glycogen: 25µM; aGlu spleen mod: inactive

What do the screens show for `Cc1[nH]n(C(C)(C)C)c(=O)c1Sc1ccccc1`?
GLA inh pH 4.5: inactive; N370S GC: inactive; GAA inh: inactive; GLA spleen mod: inactive; GAA glycogen: 16µM; aGlu spleen mod: inactive

Results for CC[C@H](C)[C@H](NC(=O)[C@H](Cc1ccc(O)cc1)NC(=O)[C@H](Cc1cnc[nH]1)NC(=O)[C@H](CCCNC(=N)N)NC(=O)[C@H](CC(C)C)NC(=O)[C@H](C)NC(=O)[C@H](CO)NC(=O)[C@H](Cc1ccc(O)cc1)NC(=O)[C@H](Cc1ccc(O)cc1)NC(=O)[C@H](CCCNC(=N)N)NC(=O)[C@H](C)NC(=O)[C@H](CC(C)C)NC(=O)[C@H](CC(=O)O)NC(=O)[C@H](CCC(=O)O)NC(=O)[C@H](C)NC(=O)[C@@H]1CCCN1C(=O)[C@H](C)NC(=O)[C@H](CC(=O)O)NC(=O)[C@H](CCC(=O)O)NC(=O)CNC(=O)[C@@H]1CCCN1C(=O)[C@H](CC(N)=O)NC(=O)[C@H](CC(=O)O)NC(=O)[C@@H]1CCCN1C(=O)[C@H](CCCCN)NC(=O)[C@@H](N)CO)C(=O)N[C@@H](CC(N)=O)C(=O)N[C@@H](CC(C)C)C(=O)N[C@H](C(=O)N[C@H](C(=O)N[C@@H](CCCNC(=N)N)C(=O)N[C@@H](CCC(N)=O)C(=O)N[C@@H](CCCNC(=N)N)C(=O)N[C@@H](Cc1ccc(O)cc1)C(N)=O)[C@@H](C)O)[C@@H](C)CC ?
N370S GC: inactive; GLA spleen mod: inactive; aGlu spleen mod: inactive

How did COc1cccc(C(=O)Nc2ccc3nc(N4CCOCC4)cc(C)c3c2)c1 do in these assays?
GLA inh pH 4.5: inactive; N370S GC: 10µM; GAA inh: inactive; GLA spleen mod: inactive; GAA glycogen: inactive; aGlu spleen mod: inactive

What do the screens show for `Cc1ccc(S(=O)(=O)Nc2nc(C)c(C(=O)NN)s2)cc1`?
GLA inh pH 4.5: inactive; N370S GC: inactive; GLA spleen mod: inactive; GAA glycogen: 31.6µM; aGlu spleen mod: inactive

What do the screens show for `CCOc1cc(CNCCc2ccc(S(N)(=O)=O)cc2)ccc1OCc1ccccc1`?
GLA inh pH 4.5: inactive; N370S GC: 6.31µM; GAA inh: inconclusive; GLA spleen mod: inactive; GAA glycogen: inactive; aGlu spleen mod: inactive

What do the screens show for `O=C1/C(=C\c2ccc(O)c(O)c2)N=C2CCCCCN12`?
GLA inh pH 4.5: inactive; N370S GC: inactive; GLA spleen mod: inactive; GAA glycogen: 7.1µM; aGlu spleen mod: inactive

How did COc1cc(/C=C2\N=C3CCCCCN3C2=O)ccc1O do in these assays?
GLA inh pH 4.5: inactive; N370S GC: inactive; GAA inh: inactive; GLA spleen mod: inactive; GAA glycogen: inactive; aGlu spleen mod: inactive

How did COc1cc(C2Nc3ccc4ncccc4c3C3=C2C(=O)CCC3)cc(OC)c1O (stereo not drawn) do in these assays?
GLA inh pH 4.5: inactive; N370S GC: inactive; GAA inh: inactive; GLA spleen mod: inactive; GAA glycogen: 44.7µM; aGlu spleen mod: inactive

Results for CC(=O)N1CCc2c(sc3c2c(=O)n(Cc2ccccc2)c(=O)n3Cc2ccccc2Cl)C1 ?
GAA glycogen: inactive

What do the screens show for `O=C(C1=C[C@@H](c2ccc(C(F)(F)F)cc2)C[C@@H](OCc2ccc(CO)cc2)O1)N1CCN(Cc2ccc3c(c2)OCO3)CC1`?
GLA inh pH 4.5: inactive; N370S GC: 10µM; GLA spleen mod: inactive; GAA glycogen: inactive; aGlu spleen mod: inactive

How did Cc1ccc(Nc2c(-c3c[nH]c4ccccc34)nc3ccccn23)cc1 do in these assays?
GAA glycogen: 4.5µM

What do the screens show for `CCc1cccc(N(C)C(N)=Nc2cccc3ccccc23)c1`?
GLA inh pH 4.5: inactive; N370S GC: 13µM; GLA spleen mod: inactive; GAA glycogen: inactive; aGlu spleen mod: inactive

What do the screens show for `COc1ccccc1CNC(=O)Cn1nc(C)n2cccc2c1=O`?
GAA glycogen: inactive

Results for Cc1ccc(O)c(NC(=O)c2cccc(NC(=O)c3ccco3)c2)c1 ?
GLA inh pH 4.5: inactive; N370S GC: inactive; GAA inh: inactive; GLA spleen mod: inactive; GAA glycogen: 13µM; aGlu spleen mod: inactive

Results for CCOc1ccc(C(c2c(NC(=O)c3ccccc3)sc(C)c2C)N2CCN(C)CC2)cc1 (stereo not drawn) ?
GLA inh pH 4.5: inactive; N370S GC: 16µM; GAA inh: inconclusive; GLA spleen mod: inactive; GAA glycogen: inactive; aGlu spleen mod: inactive

What do the screens show for `Cc1ccc(C(=O)NC(=S)NNC(=O)CC#N)cc1`?
GLA inh pH 4.5: inactive; N370S GC: inactive; GAA inh: inconclusive; GLA spleen mod: inactive; GAA glycogen: 11µM; aGlu spleen mod: inactive

Results for Cn1c(N)c(C(=O)CSc2nc3ccccc3c(=O)n2CCCN2CCOCC2)c(=O)n(C)c1=O ?
GLA inh pH 4.5: inactive; N370S GC: inactive; GAA inh: inactive; GLA spleen mod: inactive; GAA glycogen: inactive; aGlu spleen mod: inactive

What do the screens show for `CCOC(=O)/C(C#N)=C\c1ccc(N2CCN(C/C=C/c3ccccc3)CC2)cc1`?
GLA inh pH 4.5: inactive; N370S GC: 16µM; GAA inh: inactive; GLA spleen mod: inactive; GAA glycogen: inactive; aGlu spleen mod: inactive

What do the screens show for `Nc1ccc(N=Nc2ccccc2)c(N)c1`?
N370S GC: inactive; GLA spleen mod: inactive; aGlu spleen mod: inactive

How did CN(Cc1ccccc1)c1nnc(NC(=O)Nc2cccc(Br)c2)s1 do in these assays?
GAA glycogen: inactive

What do the screens show for `CC(C)C[C@@H](CC(=O)N[C@H](CC(=O)N[C@@H]1CCNC[C@H]1C(=O)N[C@H](CC(=O)N[C@@H](CCC(=O)O)CC(=O)O)CC(C)C)C(C)C)NC(=O)[C@@H]1CCCC[C@H]1N`?
GLA inh pH 4.5: inactive; N370S GC: inactive; GLA spleen mod: inactive; aGlu spleen mod: inactive

Screening results deposited in PubChem by National Center for Advancing Translational Sciences (NCATS).
